# Measured values as given in PubChem BioAssay AID1259240 (Keith Lab, Institute of Cancer Science, University of …, 2017).
# Unmarked numbers belong to inactive results. Active and inactive are the calls of the source. Rule as the data show it: active = fold change mostly below about -2 (no sharp cut-off); inactive = mostly above about -1.8.
# Test: TERT promoter activity modulators, primary screen, cell-based, luciferase reporter, human (AID 1259240)
# Details: A2780 TERT promoter luciferase reporter, 16 h; at 20 µM, fold versus average of vehicle-only wells
Structure (SMILES),fold change,outcome
Cc1c(Cl)cccc1NS(=O)(=O)c1cccc2cccnc12,-1.05,–
Oc1oc(-c2ccccc2)nc1C=Nc1ccc(Cl)c2cccnc12,–,inactive
O=C1Nc2ccccc2/C1=C\c1cn(Cc2ccccc2F)c2ccccc12,-1.04,–
Cc1nc2cc(-c3ccc(Cl)cc3)nn2c(C)c1CCC(=O)O,-16.5 (active),–
O=C1CC(c2cc3c(cc2Cl)OCO3)c2cc3c(cc2N1)OCCO3 (configuration not stated),1.12,–
CCNc1nc(NCC)nc(C(=O)OCCO)n1,1.24,–
COc1ccc2nc(C)c(C(=O)OCCN(C)C)cc2c1,1.5,–
COC(=O)c1nc2n(n1)C(c1ccc(C)cc1)C1=C(CCCC1=O)N2 (configuration not stated),–,inactive
COc1cccc2cc(S(=O)(=O)c3ccccc3)c(=O)oc12,1.83,–
CCCc1nnc2n1Nc1nc3ccccc3nc1S2,1.62,–
C=CCn1c(=N)n(CC(=O)C(C)(C)C)c2ccccc21,-1.1,–
CN(C(=O)Cn1c(=O)n(CCCS(=O)(=O)C2CCCCC2)c(=O)c2ccccc21)c1ccccc1,-1.1,–
COc1ccc2[nH]cc(S(=O)(=O)c3ccc(C)cc3)c(=O)c2c1,1.08,–
O=C1Nc2ccc(Br)cc2/C1=C\c1nc2ccccc2c(=O)n1-c1cccc(C(=O)O)c1,–,inactive
Cc1csc(NC(=O)C2=CCN(S(=O)(=O)c3ccccc3)CC2)n1,1.13,–
CC1=CC(=O)OC1Cc1ccc2ccccc2n1 (configuration not stated),-1.06,–
C=CCOc1ccc(-c2nc3s/c(=C\c4ccc(OC(C)=O)c(OC)c4)c(=O)n3n2)cc1,1.33,–
